JMJD2A Tudor inh: qHTS Assay for Inhibitors of JMJD2A-Tudor Domain; Lysine-specific demethylase 4A (Homo sapiens), O75164; Potency, µM (highest dose often 114 µM), without a hit: top-dose activity change, negative = inhibition, most hits filed as inhibitors; 390,000 compounds, 4.4% hits; AlphaScreen JMJD2A-Tudor / H3K4me3 peptide binding; AID 504339, 2011; further: on the % scale 0 is the no-effect control and ±100 the full control effect; nearly all actives have a fitted effect of over 50% in size
GLS inh: qHTS for Inhibitors of Glutaminase (GLS) | Glutaminase kidney isoform, mitochondrial (Homo sapiens), O94925 | GLS enzymatic activity, qHTS titration | Potency, µM (top dose mostly 45.5 µM), for the others: top-dose activity change, negative = inhibition, most hits filed as inhibitors | 410,000 compounds, 0.21% hits; further: on the % scale 0 is the no-effect control and ±100 the full control effect
Target sequence (O94925 whole entry, looked up, canonical isoform): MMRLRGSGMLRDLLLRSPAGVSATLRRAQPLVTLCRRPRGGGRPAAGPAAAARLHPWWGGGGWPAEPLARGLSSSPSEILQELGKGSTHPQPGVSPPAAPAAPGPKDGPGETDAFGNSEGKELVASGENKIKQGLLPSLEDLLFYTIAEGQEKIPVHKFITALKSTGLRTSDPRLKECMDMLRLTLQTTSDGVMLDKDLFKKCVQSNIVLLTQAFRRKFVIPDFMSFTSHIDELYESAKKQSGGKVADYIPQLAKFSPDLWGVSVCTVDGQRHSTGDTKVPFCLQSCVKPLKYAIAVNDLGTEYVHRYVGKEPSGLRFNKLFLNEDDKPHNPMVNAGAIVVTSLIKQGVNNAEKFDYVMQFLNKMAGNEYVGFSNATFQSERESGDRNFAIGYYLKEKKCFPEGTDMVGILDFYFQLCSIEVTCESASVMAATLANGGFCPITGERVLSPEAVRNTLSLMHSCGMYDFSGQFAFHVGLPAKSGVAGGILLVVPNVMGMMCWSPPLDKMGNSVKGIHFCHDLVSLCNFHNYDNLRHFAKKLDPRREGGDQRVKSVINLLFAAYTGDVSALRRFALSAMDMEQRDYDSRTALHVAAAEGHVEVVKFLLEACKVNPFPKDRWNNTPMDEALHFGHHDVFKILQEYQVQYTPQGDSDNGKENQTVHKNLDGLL
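hKGA in 45 mM KH2PO4 pH 8.2, 0.02% Tween-20 with pin-transferred compounds; 1 mM L-glutamine (stock) plus glutamate oxidase/HRP/Amplex Red coupling added. Fluorescence read initially and after 30 min at RT.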
BAZ2B inh: qHTS Assay for Inhibitors of BAZ2B; Bromodomain adjacent to zinc finger domain protein 2B (Homo sapiens), Q9UIF8; AlphaScreen BAZ2B-H3K14Ac peptide displacement; Potency, µM (top dose mostly 114 µM), inactives show at the highest dose activity change, negative = inhibition, most hits filed as inhibitors; 360,000 compounds, 4.4% hits; AID 504333, 2011; further: on the % scale 0 is the no-effect control and ±100 the full control effect; nearly all actives have a fitted effect of over 60% in size
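Protein-peptide AlphaScreen: BAZ2B 50 nM, b-H3K14Ac 50 nM, 1x PBS pH 7.4 + 0.01% Tween-20. Preincubation 30 min RT; cpd 30 min RT (top 110 uM); beads 20 min RT, light-protected.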
G9a inh: qHTS Assay for Inhibitors of Histone Lysine Methyltransferase G9a. 350,000 compounds, 8.8% hits. AID 504332, 2011. Potency, µM (series often up to 102 µM), without a hit: at the highest dose activity, negative = inhibition, most hits filed as inhibitors. G9a H3K9 monomethylation, AlphaScreen, 2 h; further: on the % scale 0 is the no-effect control and ±100 the full control effect; nearly all actives have a fitted effect of over 75% in size
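Readings reflect AlphaScreen signal from monomethyl-H3K9 antibody detection. HMT at 20 nM; substrate b-H3K9 500 nM; cofactor SAM 20 uM; 2 h RT reaction; compounds tested as titrations in qHTS with 15 min preincubation.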
HP1b binding inh: HTS for Inhibitors of HP1-beta Chromodomain Interactions with Methylated Histone Tails; AlphaScreen HP1-beta / biotin-H3K9me3 peptide binding; Potency, µM (series often up to 114 µM), without a hit: at the top dose activity change, negative = inhibition, actives largely listed as inhibitors; 390,000 compounds, 0.56% hits; further: nearly all actives have a fitted effect of over 70% in size
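Compound inhibition of the preformed complex between 50 nM HP1-beta and 50 nM biotinylated H3K9me3 peptide was read by AlphaScreen. Buffer was PBS pH 7.4 with 0.01% Tween-20. Incubations ran 30 min at room temperature, with 10 ug/mL donor/acceptor beads.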
Numbers without * were called inactive; ? = inconclusive; . = no result given; ! = a repeat was not active; [ ] = another dose, or the depositor's remark. Shown are actives, neighbours in structure and some others; about 10% of the full set was active somewhere. The call rests on the fitted dose curve; in most records, active means well fitted curve in the direction sought with a large enough effect; inconclusive means small, poorly fitted or top-dose-only effect, or another doubt; inactive means no such curve, though single readings can be large; an effect the other way counts as inactive or inconclusive. Potency means the concentration at half of the fitted maximal effect.

SMILES | JMJD2A Tudor inh | GLS inh | BAZ2B inh | G9a inh | HP1b binding inh
NC(=S)NNc1cccc2cccnc12 | 10µM* | ? | 25.1µM* | 17.8µM* | -15.9%
CC(C)(C)SC(=O)C[C@@H]1NS(=O)(=O)OC2CCCCC21 (stereo not given in full) | -17.9% | -1.3% | -2.5% | -9.6% | 16.7%
COc1cc(NC(=O)CC(C)S(=O)(=O)c2ccc3c(c2)CCN3C(C)=O)cc(OC)c1OC (stereo not given) | -7.6% | -5.4% | -10.4% | 11.2µM* | 29.8%
CCCCC#Cc1ccccc1CC(=O)Nc1ccccc1 | ? | -9.1% | ? | 7.94µM* | 47.3%
CCn1cc(C(=O)OC(C)C(=O)Nc2c(C)n(C)n(-c3ccccc3)c2=O)c(=O)c2ccc(C)nc21 (stereo not given) | -2.5% | 4.9% | -4.8% | -5.4%[12.7 µM] | 7.2%
CC(=O)Nc1cc2c(cc1Br)OCCO2 | -11.7% | 9.5% | 5.3% | -5.5%[12.7 µM] | 7.5%
O=C(O)c1ccc(Br)cn1 | 5.62µM* | 0.0% | 22.4µM* | 22.4µM* | 5.1%
CC(Sc1cccc[n+]1[O-])C(=O)Nc1ccc(Oc2ccccc2)cc1 (stereo not given) | -16.7% | 4.1% | -37.3% | 39.8µM* | 17.1%
O=C(OCC(=O)N1CCCC1=O)c1nc(Cl)ccc1Cl | -14.9% | 5.6% | 0.8% | 9.4%[59 µM] | 8.3%
COc1ccccc1C1C(C#N)=C(N)Oc2cc(C)n(Cc3ccccn3)c(=O)c21 (stereo not given) | -15.7% | 12.8% | ? | 35.5µM* | 22.6%
OC(CN1CCCC1)Cn1ccc2ccccc21 (stereo not given) | 20µM* | -2.3% | 50.1µM* | 14.1µM* | 23.3%
C/C(=N\Nc1ccc([N+](=O)[O-])cc1)c1ccc(N2CCOCC2)cc1 | 4.5% | -14.9% | -2.7% | . | 6.2%
CC(=O)Nc1ccc(S(=O)(=O)N2CCN(S(=O)(=O)c3ccccc3)CC2)cc1 | -0.3% | 1.0% | -3.0% | 2.8% | 12.5%
COCC1CCCN(C(=O)c2ccc(OC3CCN(Cc4ccccn4)CC3)cc2)C1 (stereo not given) | 28.2µM* | 3.9% | -15.8% | 8.9% | 16.8%
COC(=O)CN1C(=S)N(c2ccc(OC)cc2)C(=O)/C1=C/c1ccc(N2CCOCC2)cc1 | ? | 5.6% | 28.2µM* | 31.6µM* | ?
CC(=O)N1CCCc2cc(S(=O)(=O)NC(C(=O)NC(C)c3ccccc3)C(C)C)ccc21 (stereo not given) | 15.8% | . | 4.2% | -23.1% | 20.8%
Cc1cccc(NC2CNC(=O)NC2=O)c1 (stereo not given) | -18.6% | 20.2% | . | . | 4.7%
COCCn1c(N)c(C(=O)NCc2cccs2)c2nc3ccccc3nc21 | 65.7% | -6.9% | 86.3% | 38.2% | 33.0%
COc1ccccc1NC(C)C(=O)N/N=C/c1cccs1 (stereo not given) | -26.1% | 0.9% | ? | -4.9% | -2.6%
COc1ccccc1C(=O)Nc1cc(C)ccc1NC(=O)c1ccco1 | -12.5% | 6.4% | -5.0% | . | 38.2%
C=CCCCCCCCCCCCC(O)CC(O)COC(C)=O (stereo not given) (tested in a mixture with another compound) | . | . | . | 2.7%[2.33 µM] | .
Cc1ccc2nc(N(CCCN(C)C)C(=O)c3ccc(S(=O)(=O)N4CCc5ccccc5C4)cc3)sc2c1 | ? | 7.8% | ? | 70.8µM* | ?
CCN(c1ccccc1)S(=O)(=O)c1ccc(C(=O)N2CCCC(C(F)(F)F)C2)cc1 (stereo not given) | -6.2% | 6.9% | 9.1% | -5.6% | 9.4%
Nc1nc(C(=O)N2CCOCC2)nn1S(=O)(=O)c1ccccc1 | 20µM* | -0.6% | 50.1µM* | 17.8µM* | 20.4%
C=CCNc1oc(-c2cccc(F)c2)nc1C#N | 44.7µM* | -2.3% | . | . | ?
SMILES | JMJD2A Tudor inh | GLS inh | BAZ2B inh | G9a inh | HP1b binding inh
CC1=C(C(=O)O)N2C(=O)[C@@H](NC(=O)C(N)C3=CCC=CC3)[C@H]2SC1 (stereo not given in full) | . | . | . | 11.9µM*! | .
CN1CCN(CCC(=O)N/N=C/c2cc3c(cc2[N+](=O)[O-])OCO3)CC1 | 3.98µM* | -3.2% | -29.5% | ? | -0.8%
CC(=O)NNC(=O)CCC(=O)Nc1ccccc1 | -3.2% | -1.3% | -3.9%[57.1 µM] | 14.9%[2.33 µM] | 36.0%
C(=N\Nc1ncnc2nc[nH]c12)/c1cccs1 | ? | 11.7% | 50.1µM* | -27.3% | 31.6%
CCn1c(NC(C)=O)nc2ccccc21 | 39.8µM* | 5.6% | -19.6% | 10µM* | 9.3%
COc1cc(OC)c2ccc(=O)oc2c1C(CCN1CCCC(C)C1)c1ccc(N(C)C)cc1 (stereo not given) | 35.5µM* | 19.0% | ? | ? | -20.2%
NC(Cc1ccc(Cl)cc1)c1csc(Nc2ccc(C(=O)c3ccccc3)cc2)n1 (stereo not given) | . | 9.1% | . | . | .
COCCN(C/C=C/c1ccccc1)C/C=C/c1ccccc1 | 1µM* | 5.3% | ? | 7.08µM* | ?
CN1C=CC2=C(C#N)C(N)C(C#N)(C#N)[C@H](c3ccccc3)[C@H]2C1 (stereo not given in full) | -15.7% | 6.3% | -8.7% | ? | 50.0%
O=C(N/N=C/c1ccccn1)c1cccc([N+](=O)[O-])c1 | -18.0%[11.4 µM] | 1.4% | 44.7µM* | ? | 25.6%
Cc1cc(C)c2c(CC(=O)N(Cc3ccc(N(C)C)cc3)Cc3ccco3)coc2c1 | 12.6µM* | -9.0% | 10µM* | 11.2µM* | ?
CCCc1nc2nc(C)c(NS(=O)(=O)c3ccc(F)cc3)c(=O)n2[nH]1 | -5.6% | 55.8% | 1.6% | 8.2% | 23.7%
COc1ccc(CC(=O)Nc2cc(S(=O)(=O)N3CCCC3)ccc2Cl)c(OC)c1 | -27.8% | -5.1% | 5.9% | ? | 10.4%
Cc1ccccc1Cn1c(=O)n(CCc2ccccc2)c(=O)c2ccccc21 | 11.3% | -6.0% | 5.0% | 5.2%[59 µM] | 34.3%
CCOc1nc2c(c(-c3cccs3)c1C#N)Cc1ccccc1-2 | -2.1% | -21.0% | 4.4% | -36.9% | 13.2%
CCOc1cc(/C=C(\C#N)C(=O)Nc2cccc(C(=O)O)c2)ccc1OCc1ccc(Br)cc1 | ? | -11.1% | 56.2µM* | 44.7µM* | ?
O=C(/C=C/c1ccc(-c2ccccc2)o1)c1ccccc1 | -4.2% | -2.8% | 35.5µM* | ? | ?
Cc1ccc(S(=O)(=O)NC(C)C(=O)N2CCOCCOCCOCC2)cc1 (stereo not given) | -4.9% | -0.5% | 11.9% | 70.8µM* | -16.5%
C/C(=N\NC(=O)Cc1cccn1C)c1ccc2ccccc2c1 | ? | 23.0% | ? | 70.8µM* | -1.9%
O=Cc1ccc(-c2cccc(C(=O)O)c2)o1 | -21.7% | -6.5% | ? | 50.1µM* | 25.7%
COc1ccc(N2CCN(C(c3cccs3)C(C)NC(=O)C(=O)N3CCCCC3)CC2)cc1 (stereo not given) | -30.6% | 31.0% | -35.3% | 50.1µM* | 0.9%
Cc1[nH]ccc(=O)c1Cc1c(Cl)cccc1Cl | -0.7% | -8.6% | -2.0% | 2.0% | 19.9%
